# Screening data: PubChem, several laboratories
# Rows were chosen to be rich in hits. Some 27% of all compounds tested hit in one or more screens of this group.
# CYP2C9 inhib – human CYP2C9 inhibition; CYP2C9 Supersomes, luciferin-H conversion, luminescence; inhibition, % at 5 µM; 96,000 tested, 20% active;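 active = blocking of liver enzyme CYP2C9 beyond about 50% at 5 µM, limit read from the data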
# Target sequence (P11712 whole entry, looked up): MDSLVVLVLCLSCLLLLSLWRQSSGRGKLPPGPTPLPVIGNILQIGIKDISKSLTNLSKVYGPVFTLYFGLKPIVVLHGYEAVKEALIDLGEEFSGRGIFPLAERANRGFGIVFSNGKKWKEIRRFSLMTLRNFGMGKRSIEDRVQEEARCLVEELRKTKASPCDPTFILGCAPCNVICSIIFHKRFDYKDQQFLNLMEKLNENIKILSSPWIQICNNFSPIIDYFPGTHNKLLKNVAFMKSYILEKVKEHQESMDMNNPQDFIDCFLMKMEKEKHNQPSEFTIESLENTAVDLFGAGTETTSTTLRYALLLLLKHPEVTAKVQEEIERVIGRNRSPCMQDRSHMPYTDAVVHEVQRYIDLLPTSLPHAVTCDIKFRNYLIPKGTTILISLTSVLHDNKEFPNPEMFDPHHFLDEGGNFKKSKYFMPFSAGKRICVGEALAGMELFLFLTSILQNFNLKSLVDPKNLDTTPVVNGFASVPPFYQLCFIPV
# CYP2C9 activ – activators of human CYP2C9. P11712. recombinant CYP2C9, luciferin-H conversion, luminescence; stronger effect = higher value; factor 1 = untreated enzyme, 0 = blocked. activation factor at 5 µM. 96,000 tested, 1.4% active. AID 1024;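 active = activation factor of 2 or more for CYP2C9 at a 5 µM dose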;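 also: 0 = sulfaphenazole-blocked wells and 1 = vehicle-only wells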
# CYP2C19 activ – cytochrome P450 2C19 (human) activation; P33261; recombinant CYP2C19, luciferin-H EGE luminescence; stronger effect = higher value; 0 = fully inhibited enzyme, 1 = untreated enzyme; activation factor at 5 µM; 96,000 tested, under 10 active; AID 1025;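 active = activation factor of at least 2 at 5 µM in the primary screen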;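 also: 0 = wells with 2.5 mM tranylcypromine and 1 = vehicle-only wells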
# CYP2C19 inh – inhibitors of human CYP2C19; AID 778; CYP2C19 Supersomes, luciferin-H EGE luminescence, 30 min; P33261; inhibition, % at 5 µM; 96,000 tested, 21% active;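 active = CYP2C19 inhibition above a set limit at 5 µM in the primary screen, cut at about 50% in these data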;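 also: plate controls were negative control wells for no effect and 2.5 mM tranylcypromine positive control for full effect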
# EphB4 antag – blocks human EphB4 binding to ephrin-B2 | P54760 | AID 720 | inhibition, % at 7 µM | 97,000 tested, 0.15% active | EphB4 LBD / TNYL-RAW-Alexa532 peptide, fluorescence polarization;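 active = inhibition above the screen-wide mean inhibition plus 3 SD, cut at about 15% in these data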;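 also: 0% = DMSO wells and 100% = excess unlabeled TNYL-RAW peptide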
# Starred values were filed as active, the others as inactive; / = no result given.
SMILES,CYP2C9 inhib,CYP2C9 activ,CYP2C19 activ,CYP2C19 inh,EphB4 antag
CSc1nc(C)c2c(c1C#N)CCCC2,-27,1.3,0.8,18,-1
CCOc1ccc(NC(=O)CCn2c(=O)[nH]c3ccsc3c2=O)cc1,57*,0.4,0.8,16,4
Cc1ccc(CNC(=O)CSc2nc3ccccc3c3nc(C)nn23)cc1,-98,2*,0.8,23,-4
CCOCCCN1CN(S(=O)(=O)c2ccc(Cl)cc2)c2nc3ccccc3nc21,81*,0.2,0.5,54*,4
CCOC(=O)N1CCN(C(=O)c2c(-c3ccccc3)noc2C)CC1,19,0.8,0.6,40,/
COc1ccc(-c2nnn(CC(=O)N(CC(=O)NCCC(C)C)c3ccccc3)n2)cc1OC,-9,1.1,0.7,32,7
Cc1ccc(C(=O)N/N=C\c2cccn2C)cn1,0,1,0.9,7,3
Cc1ccc(C)c2[nH]c(=O)c(CN(CC3CCCO3)S(=O)(=O)c3ccc4c(c3)OCCO4)cc12 (stereo not drawn),61*,0.4,0.8,21,-4
O=C(CN1C(=O)NC2(CCCCCC2)C1=O)N1CCN(S(=O)(=O)c2ccc(Cl)cc2)CC1,10,0.9,0.9,8,-10
CCOc1ccccc1-c1nc(-c2ccc(NC(=O)Cc3ccc(OC)cc3)cc2)no1,-90,1.9,0.4,56*,-4
COc1ccc(N2C(=O)CCC(C(=O)Nc3cccc(C)n3)C2c2ccc(OC)c(OC)c2)cc1 (stereo not drawn),-3,1,0.9,14,/
CCNC(=O)COc1ccc(Br)cc1Cl,57*,0.4,0.3,73*,-4
O=C(NCCCN1CCN(CCCNC(=O)c2ccccc2F)CC1)c1ccccc1F,-31,1.3,1.1,-14,5
CCOC(=O)C1=C(C)N(C)C(=O)NC1c1ccccc1OC (stereo not drawn),14,0.9,0.7,28,-5
CC(=O)c1cccc(NC(=O)Cc2cccs2)c1,22,0.8,0.7,30,/
CCCCn1c(SCC(=O)NC(C)CC)nc2ccc(N3CCOCC3)cc2c1=O (stereo not drawn),60*,0.4,0.7,28,-2
CCC1(CC)NC(=O)N(CC(=O)Nc2sc3c(c2C(N)=O)CCC3)C1=O,74*,0.3,0.6,39,-3
O=C(COc1ccc(-c2nnco2)cc1)NC1CCCc2ccccc21 (stereo not drawn),86*,0.1,0,98*,/
Cc1ccc(Cl)cc1N1CCN(C(=O)COc2ccc(S(=O)(=O)NC(C)C)cc2)CC1,49,0.5,0.6,37,1
Cc1ccc(-c2nnc(SCC(=O)NCC3CCCO3)n2C)cc1 (stereo not drawn),2,1,1.1,-6,-1
CCCCOC(=O)Sc1nc2ccccc2o1,52*,0.5,0.4,58*,-5
CN(C)C(=O)CSCc1c(Cl)cccc1Cl,-9,1.1,1,-3,-1
CSc1nsc(SCC(=O)N2CCCc3ccccc32)n1,80*,0.2,0,99*,-6
CCn1c(SCC(=O)Nc2ccc(S(=O)(=O)Nc3ccccn3)cc2)nnc1-c1ccncc1,95*,0,0.4,60*,9
Cc1ccc(CNC(=O)CCCn2c(=O)c3ccccc3n(CC(=O)NCc3ccco3)c2=O)cc1,/,/,/,/,-5
SMILES,CYP2C9 inhib,CYP2C9 activ,CYP2C19 activ,CYP2C19 inh,EphB4 antag
COCCOC(=O)C1=C(C)NC(=O)NC1C1CC=CCC1 (stereo not drawn),30,0.7,0,96*,4
COc1ccc(N2CCN(c3nc(Cl)nc(N4CCOCC4)n3)CC2)cc1,/,/,/,/,-1
COC1(OC)N=C(N)C2(C#N)C(c3ccc(F)cc3)C12C#N (stereo not drawn),10,0.9,0.5,52*,/
COCCNC(=O)c1c(N)n(CCCn2ccnc2)c2nc3ccccc3nc12,89*,0.1,0.3,69*,5
Cc1cc(NC(=O)CSc2ccc3ccccc3c2)no1,79*,0.2,0.5,50*,2
CCCc1ccc(C(C)NC(=O)c2cnccn2)cc1 (stereo not drawn),53*,0.5,0.2,76*,-1
CCCn1c(-c2ccc(OC)cc2)nc2c(=O)n(C)c(=O)[nH]c21,10,0.9,1,3,-9
CCn1c2ccccc2c2cc(NC(=O)CSc3nnc(-c4cccc(Cl)c4)o3)ccc21,39,0.6,0.5,47,-4
COc1ccc(-c2nnc(SCC(=O)Nc3cc(F)ccc3C)o2)cc1,-37,1.4,0.5,54*,-2
COC(=O)c1cc(C(=O)OC)n(Cc2ccc(Br)cc2)n1,58*,0.4,0.1,91*,-3
COCC(=O)Nc1nc2ccc(S(C)(=O)=O)cc2s1,77*,0.2,0.4,63*,1
c1cncc(-c2nc(-c3ccco3)cs2)c1,0,1,0.7,28,4
Nn1c(SCc2nc3ccccc3[nH]2)nnc1-c1cccnc1,13,0.9,0.7,30,/
CC(C)C(=O)NC(Nc1cccc2cccnc12)C(Cl)(Cl)Cl (stereo not drawn),63*,0.4,0.4,59*,-10
O=C(NCCCN1CCOCC1)c1cc(-c2cccs2)on1,-2,1,1,-2,-11
Cc1ccc(SCCNC(=S)Nc2ccc(C)c(C)c2)cc1,29,0.7,0.6,44,4
CC(CCc1ccccc1)NC(=O)COC(=O)C1=COCCO1 (stereo not drawn),50*,0.5,0.4,56*,6
COC(=O)c1ccc(CSc2nc3ccccc3c(=O)n2-c2ccccc2)o1,74*,0.3,0.6,44,-5
CCn1nc(NC(=O)c2ccncc2)c2cc3cccc(C)c3nc21,37,0.6,0.6,41,6
COc1ccc(-c2[nH]ncc2-c2cnc(C)s2)c(O)c1,50,0.5,0.1,90*,-11
c1ccc(-c2nc(CSc3nnnn3-c3ccccc3)cs2)cc1,50*,0.5,0,97*,-1
CCCS(=O)(=O)c1c(S(=O)(=O)CCC)c2cnccn2c1C(=O)c1ccc(F)cc1,14,0.9,0.9,8,/
CCCN(CCC)CCNS(=O)(=O)c1ccc2c(c1)oc(=O)n2C,-7,1.1,1.1,-7,6
CCOC(=O)C1CCN(C(=O)N2CCOCC2)CC1,-3,1,0.9,14,0
O=C(NCc1ccco1)c1ccccc1F,8,0.9,1.1,-11,-4
SMILES,CYP2C9 inhib,CYP2C9 activ,CYP2C19 activ,CYP2C19 inh,EphB4 antag
CCCN(CCC)S(=O)(=O)c1ccc(NC(=O)COc2ccccc2)cc1,99*,0,0.1,87*,-2
CC1CC(N(C(=O)c2ccccc2Cl)c2ccccc2)c2ccccc2N1 (stereo not drawn),10,0.9,0.9,7,-8
Cn1c(N)c(N2CCCCC2)c(=O)n(CC(=O)Nc2ccc(Cl)c(Cl)c2)c1=O,98*,0,0.1,94*,4
COc1ccccc1NC(=O)c1cc(Sc2nncn2C)nc2ccccc12,80*,0.2,0.6,38,5
CC(C)Nc1nc(-c2ccccc2)nc(-n2ccnc2)n1,18,0.8,0.8,24,6
O=C(CN1C(=O)c2cccc3cccc1c23)N1CCN(c2ccccc2)CC1,-46,1.5,0.8,20,3
CCOc1ccc(NC(=O)CN(c2cccc(C(F)(F)F)c2)S(C)(=O)=O)cc1,72*,0.3,0.2,85*,9
CC(C)C[C@H](NC(=O)OC(C)(C)C)C(=O)N1CCC(C(=O)O)CC1,-10,1.1,0.9,10,3
